Measured values: PubChem BioAssay AID1159580 (chemical genetic matrix, 2015)
Among all 5,500 compounds or so, about 2,000 (36%) were called active. Inconclusive results (about 18%) are left out. Cut-off read from the data, not from the text of the source: active = normalized growth mostly below about 0.91 (no sharp cut-off); inconclusive = no clear call, values can overlap the other calls; inactive = mostly above about 0.92. Some of the results follow.

Experiment: chemical genetic growth profiling, strain panel (AID 1159580);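 note: tested at 20 µM; growth read once vehicle control cultures reached saturation at 30 °C; 1 = growth at the plate median or of vehicle wells; lower values mean less growth of the strain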
Details: S. cerevisiae deletion strains, growth OD
[1] = locus YDR150W, strain NUM1, stronger effect = lower value
[2] = locus YMR307W, strain GAS1, stronger effect = lower value
[3] = locus YPL055C, strain LGE1, stronger effect = lower value

Measured: normalized growth

C[C@]12C=CC(=O)C=C1CC[C@H]1[C@@H]3C[C@@H](O)[C@](O)(C(=O)CO)[C@@]3(C)C[C@H](O)[C@@]12F
inactive: locus YAL040C, strain CLN3, stronger effect = lower value 1.02 | locus YCL061C, strain MRC1 (second series), stronger effect = lower value 1.01 | [1] 1 | locus YDR363W, strain ESC2, stronger effect = lower value 1.05 | locus YER002W, strain NOP16, stronger effect = lower value 1.01 | locus YGR078C, strain PAC10, stronger effect = lower value 1 | [2] 1.02 | locus YNL128W, strain TEP1, stronger effect = lower value 1.01 | locus YNL153C, strain GIM3, stronger effect = lower value 1 | locus YNL175C, strain NOP13, stronger effect = lower value 1 | locus YNL197C, strain WHI3, stronger effect = lower value 0.987 | locus YNL224C, strain SQS1, stronger effect = lower value 1.01 | locus YOR083W, strain WHI5 (second series), stronger effect = lower value 1.01 | [3] 1.03

CSCCC(NC=O)C(=O)NC(CC(C)C)C(=O)NC(Cc1ccccc1)C(=O)O (centres undefined)
inactive: locus YAL013W, strain DEP1, stronger effect = lower value 1.01 | locus YAL021C, strain ccr4, stronger effect = lower value 1.01 | locus YAL026C, strain drs2, stronger effect = lower value 1 | locus YAL030W, strain snc1, stronger effect = lower value 1 | locus YBL061C, strain skt5, stronger effect = lower value 1 | locus YBR009C, strain hhf1, stronger effect = lower value 1 | locus YBR021W, strain FUR4, stronger effect = lower value 0.998 | locus YBR023C, strain chs3, stronger effect = lower value 1 | locus YBR171W, strain sec66, stronger effect = lower value 0.998 | locus YBR229C, strain ROT2, stronger effect = lower value 1 | locus YBR231C, strain swc5, stronger effect = lower value 0.997 | locus YBR279W, strain paf1, stronger effect = lower value 1.01 | locus YCL011C, strain gbp2, stronger effect = lower value 1 | locus YCL016C, strain dcc1, stronger effect = lower value 1 | locus YCL029C, strain bik1, stronger effect = lower value 0.983 | locus YCL061C, strain MRC1, stronger effect = lower value 1.01 | locus YCL069W, strain vba3, stronger effect = lower value 1.01 | locus YCR088W, strain abp1, stronger effect = lower value 0.999 | locus YDL005C, strain med2, stronger effect = lower value 0.988 | locus YDL035C, strain GPR1, stronger effect = lower value 0.999 | locus YDL040C, strain nat1, stronger effect = lower value 1 | locus YDL074C, strain BRE1, stronger effect = lower value 1.03 | locus YDL101C, strain DUN1, stronger effect = lower value 1.02 | locus YDL134C, strain PPH21, stronger effect = lower value 0.996 | locus YDL185W, strain tfp1, stronger effect = lower value 0.994 | locus YDL192W, strain arf1, stronger effect = lower value 0.994 | locus YDR001C, strain nth1, stronger effect = lower value 1 | locus YDR069C, strain doa4, stronger effect = lower value 1 | locus YDR101C, strain arx1, stronger effect = lower value 1 | locus YDR137W, strain rgp1, stronger effect = lower value 1.01 | [1] 1.01 | locus YDR159W, strain sac3, stronger effect = lower value 1 | locus YDR162C, strain NBP2, stronger effect = lower value 1 | locus YDR195W, strain ref2 0.97 | locus YDR297W, strain sur2, stronger effect = lower value 0.99 | locus YDR318W, strain mcm21, stronger effect = lower value 1.01 | locus YDR334W, strain swr1, stronger effect = lower value 1.01 | locus YDR335W, strain msn5, stronger effect = lower value 1 | locus YDR388W, stronger effect = lower value 1 | locus YDR392W, strain spt3, stronger effect = lower value 1.01 | locus YDR502C, strain sam2, stronger effect = lower value 1 | locus YEL003W, strain gim4, stronger effect = lower value 1 | locus YEL037C, strain rad23, stronger effect = lower value 1.01 | locus YEL061C, strain CIN8 (second series), stronger effect = lower value 1.02 | locus YEL061C, strain CIN8, stronger effect = lower value 1.01 | locus YER015W, strain faa2, stronger effect = lower value 1 | locus YER016W, strain bim1, stronger effect = lower value 1 | locus YER110C, stronger effect = lower value 1.01 | locus YER111C, strain swi4, stronger effect = lower value 1 | locus YER155C, strain BEM2 (second series), stronger effect = lower value 0.995 | locus YER155C, strain BEM2, stronger effect = lower value 1.01 | locus YER167W, strain BCK2, stronger effect = lower value 0.995 | locus YFR010W, strain ubp6, stronger effect = lower value 1 | locus YGL078C, strain dbp3, stronger effect = lower value 0.99 | locus YGL086W, strain mad1, stronger effect = lower value 1 | locus YGL167C, strain pmr1, stronger effect = lower value 1 | locus YGL173C, strain kem1, stronger effect = lower value 1.01 | locus YGL227W, strain vid30, stronger effect = lower value 0.992 | locus YGL240W, strain doc1, stronger effect = lower value 1 | locus YGL248W, strain PDE1, stronger effect = lower value 1.01 | locus YGL253W, strain hxk2, stronger effect = lower value 0.995 | locus YGR135W, strain pre9, stronger effect = lower value 1 | locus YGR252W, strain gcn5, stronger effect = lower value 1.01 | locus YHR013C, strain ard1, stronger effect = lower value 1 | locus YHR027C, strain rpn1, stronger effect = lower value 0.986 | locus YHR030C, strain SLT2, stronger effect = lower value 0.998 | locus YHR079C, strain IRE1 (second series), stronger effect = lower value 1 | locus YHR094C, strain hxt1, stronger effect = lower value 1 | locus YHR129C, strain ARP1, stronger effect = lower value 1.01 | locus YHR142W, strain chs7, stronger effect = lower value 1.01 | locus YHR200W, strain rpn10, stronger effect = lower value 0.98 | locus YIL066C, strain RNR3, stronger effect = lower value 0.996 | locus YIL073C, strain SPO22, stronger effect = lower value 1.01 | locus YIL125W, strain kgd1, stronger effect = lower value 0.998 | locus YIR030C, strain dcg1, stronger effect = lower value 0.99 | locus YJL092W, strain hpr5, stronger effect = lower value 0.993 | locus YJL095W, strain BCK1 (second series), stronger effect = lower value 1 | locus YJL095W, strain BCK1, stronger effect = lower value 1.03 | locus YJL115W, strain asf1, stronger effect = lower value 1.01 | locus YJL129C, strain trk1, stronger effect = lower value 1 | locus YJL134W, strain LCB3, stronger effect = lower value 1 | locus YJL154C, strain vps35, stronger effect = lower value 1 | locus YJL164C, strain tpk1, stronger effect = lower value 1.01 | locus YJL166W, strain qcr8, stronger effect = lower value 1.03 | locus YJL168C, strain set2, stronger effect = lower value 1.01 | locus YJL187C, strain SWE1 (second series), stronger effect = lower value 1.04 | locus YJL187C, strain SWE1, stronger effect = lower value 0.999 | locus YJR043C, strain POL32, stronger effect = lower value 0.992 | locus YJR075W, strain HOC1, stronger effect = lower value 1.02 | locus YKL009W, strain mrt4, stronger effect = lower value 1.01 | locus YKL068W, stronger effect = lower value 0.996 | locus YKL085W, strain MDH1 (second series), stronger effect = lower value 0.995 | locus YKL085W, strain MDH1, stronger effect = lower value 0.995 | locus YKL160W, strain elf1, stronger effect = lower value 1.01 | locus YKL190W, strain CNB1, stronger effect = lower value 1.01 | locus YKR001C, strain vps1, stronger effect = lower value 0.992 | locus YKR026C, strain gcn3, stronger effect = lower value 0.994 | locus YKR091W, strain srl3, stronger effect = lower value 1.01 | locus YLL001W, strain dnm1, stronger effect = lower value 1 | locus YLL026W, stronger effect = lower value 0.996 | locus YLL041C, strain sdh2, stronger effect = lower value 1.01 | locus YLR027C, strain aat2, stronger effect = lower value 0.988 | locus YLR039C, strain RIC1, stronger effect = lower value 1 | locus YLR058C, strain SHM2, stronger effect = lower value 1.02 | locus YLR102C, strain apc9, stronger effect = lower value 1 | locus YLR221C, strain rsa3, stronger effect = lower value 0.998 | locus YLR258W, strain gsy2, stronger effect = lower value 1.02 | locus YLR262C, strain YPT6 (second series), stronger effect = lower value 1.02 | locus YLR262C, strain YPT6, stronger effect = lower value 1.05 | locus YLR268W, strain sec22, stronger effect = lower value 1 | locus YLR320W, strain mms22, stronger effect = lower value 0.998 | locus YLR330W, strain CHS5, stronger effect = lower value 1.01 | locus YLR342W, strain FKS1 (second series), stronger effect = lower value 1.01 | locus YLR342W, strain FKS1, stronger effect = lower value 1 | locus YLR357W, strain rsc2, stronger effect = lower value 0.971 | locus YLR370C, strain arc18, stronger effect = lower value 1 | locus YLR371W, strain rom2, stronger effect = lower value 1.01 | locus YLR384C, strain iki3, stronger effect = lower value 1 | locus YLR418C, strain cdc73, stronger effect = lower value 0.998 | locus YML016C, strain PPZ1, stronger effect = lower value 1 | locus YML032C, strain rad52, stronger effect = lower value 0.998 | locus YML120C, strain ndi1, stronger effect = lower value 1.01 | locus YML124C, strain tub3, stronger effect = lower value 1 | locus YMR058W, strain fet3, stronger effect = lower value 1 | locus YMR078C, strain ctf18, stronger effect = lower value 1 | locus YMR125W, strain sto1, stronger effect = lower value 0.993 | locus YMR129W, stronger effect = lower value 1 | locus YMR205C, strain PFK2, stronger effect = lower value 1 | locus YMR223W, strain ubp8, stronger effect = lower value 1 | locus YMR231W, strain pep5, stronger effect = lower value 0.977 | [2] 1.05 | locus YNL067W, strain RPL9B, stronger effect = lower value 1.03 | locus YNL071W, strain lat1, stronger effect = lower value 1 | locus YNL209W, strain ssb2, stronger effect = lower value 1.01 | locus YNL233W, strain BNI4, stronger effect = lower value 1.02 | locus YNL248C, strain rpa49, stronger effect = lower value 1 | locus YNL250W, strain rad50, stronger effect = lower value 1.01 | locus YNL271C, strain bni1, stronger effect = lower value 0.996 | locus YNL298W, strain CLA4, stronger effect = lower value 1 | locus YNL307C, strain MCK1, stronger effect = lower value 1 | locus YNL322C, strain KRE1 (second series), stronger effect = lower value 0.996 | locus YNR049C, strain mso1, stronger effect = lower value 0.998 | locus YNR052C, strain pop2, stronger effect = lower value 1 | locus YOL006C, strain TOP1, stronger effect = lower value 1.06 | locus YOL012C, strain htz1 0.872 | locus YOL147C, strain pex11, stronger effect = lower value 1 | locus YOR001W, strain rrp6, stronger effect = lower value 1.01 | locus YOR061W, strain CKA2, stronger effect = lower value 0.997 | locus YOR069W, strain VPS5, stronger effect = lower value 1 | locus YOR070C, strain gyp1, stronger effect = lower value 1.02 | locus YOR080W, strain dia2, stronger effect = lower value 0.99 | locus YOR083W, strain WHI5, stronger effect = lower value 1 | locus YOR106W, strain vam3, stronger effect = lower value 1.01 | locus YOR136W, strain idh2, stronger effect = lower value 1.01 | locus YOR144C, strain elg1, stronger effect = lower value 0.987 | locus YOR184W, strain ser1, stronger effect = lower value 0.986 | locus YOR265W, strain rbl2, stronger effect = lower value 1.01 | locus YOR270C, strain vph1, stronger effect = lower value 1.03 | locus YOR290C, strain snf2, stronger effect = lower value 1.01 | locus YOR316C, strain cot1, stronger effect = lower value 1 | locus YPL051W, strain arl3, stronger effect = lower value 0.996 | [3] 1.01 | locus YPL078C, strain atp4, stronger effect = lower value 1 | locus YPL106C, strain sse1, stronger effect = lower value 0.99 | locus YPL240C, strain hsp82, stronger effect = lower value 0.999 | locus YPR119W, strain clb2, stronger effect = lower value 1 | locus YPR141C, strain kar3, stronger effect = lower value 0.985 | locus YPR163C, strain tif3, stronger effect = lower value 1 | locus YPR167C, strain met16, stronger effect = lower value 0.994 | strain wtn01, stronger effect = lower value 0.986
